Screening data (PubChem BioAssay)
This is a sample that favours compounds with a hit; in the whole collection about 7% have one here.
PI5P4Ka inh = inhibitors of human PI5P4K alpha. AID 652105. max response, %. 330,000 tested, 1.2% active. PI5P4Kalpha enzyme, ADP-Glo luminescence, 60 min; active compounds read low; active means max response of -50% or lower; inconclusive means between -30% and -50%; inactive means -30% or higher; further: value at the top dose of about 77 µM
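Compounds were pin-transferred onto PI5P4Kalpha and substrate in HEPES pH 7.4 buffer with EGTA, CHAPS and 5% DMSO. ATP (5 microM final) started the reaction, which ran 60 minutes at room temperature before ADP-Glo detection.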
HP1b binding inh = blocks HP1-beta chromodomain binding to methylated histone tails; P83916; AlphaScreen HP1-beta / biotin-H3K9me3 peptide binding; Potency, µM (series often up to 114 µM), hits mostly inhibitors; 390,000 tested, 0.56% active; further: nearly all actives have a fitted effect of over 70% in size
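Compound inhibition of the preformed complex between 50 nM HP1-beta and 50 nM biotinylated H3K9me3 peptide was read by AlphaScreen. Buffer was PBS pH 7.4 with 0.01% Tween-20. Incubations ran 30 min at room temperature, with 10 ug/mL donor/acceptor beads.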
GCN5L2 inh = GCN5L2 (KAT2A) acetyltransferase inhibition; Potency, µM (titrated, usually from 58.9 µM), hits mostly inhibitors; 390,000 tested, 0.21% active; GCN5L2 HAT assay, ThioGlo1 CoA-SH fluorescence; Q92830
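GCN5L2 (20 nM) in 50mM HEPES pH 7.5, 0.1mM EDTA, 0.01% Tween-20 preincubated 15 min with compounds at room temperature. Reaction started with H3(1-25) 75uM, acetyl-CoA 70uM, ThioGlo1 50uM; CoA-thiol fluorescence (Ex340/Em540) read at 0 and 20 min.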
PLK1 PBD block = inhibitors of human PLK1 polo-box domain binding. Plk1 PBD binding of FITC phosphopeptide, fluorescence polarization. P53350. 360,000 tested, 2.8% active. Potency, µM, most hits filed as inhibitors; further: series mostly up to about 57 µM; nearly all actives have a fitted effect of over 65% in size
Target sequence (P53350 whole entry, looked up, the tested form may be a part): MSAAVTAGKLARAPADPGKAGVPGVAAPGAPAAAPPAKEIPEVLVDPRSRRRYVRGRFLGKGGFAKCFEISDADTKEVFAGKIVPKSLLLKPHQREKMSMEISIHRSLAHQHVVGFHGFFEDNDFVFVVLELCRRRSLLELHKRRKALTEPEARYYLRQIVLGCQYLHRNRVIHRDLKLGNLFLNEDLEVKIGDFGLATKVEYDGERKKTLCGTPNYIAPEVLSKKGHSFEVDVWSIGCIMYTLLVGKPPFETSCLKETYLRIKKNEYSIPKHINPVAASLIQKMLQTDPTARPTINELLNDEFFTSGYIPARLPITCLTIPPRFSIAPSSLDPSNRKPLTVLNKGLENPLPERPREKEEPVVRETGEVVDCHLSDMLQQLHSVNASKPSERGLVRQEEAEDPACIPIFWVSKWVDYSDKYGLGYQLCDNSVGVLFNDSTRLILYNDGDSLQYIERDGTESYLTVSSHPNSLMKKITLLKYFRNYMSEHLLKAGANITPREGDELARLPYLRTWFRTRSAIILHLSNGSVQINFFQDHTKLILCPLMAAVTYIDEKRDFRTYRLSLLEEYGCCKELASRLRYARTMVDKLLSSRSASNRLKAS
JMJD2A Tudor inh = blocks the human JMJD2A Tudor domain; AlphaScreen JMJD2A-Tudor / H3K4me3 peptide binding; Potency, µM (series often up to 114 µM), usual class: inhibitors; AID 504339; O75164; 390,000 tested, 4.4% active; further: nearly all actives have a fitted effect of over 50% in size
BAZ2B inh = blocks human BAZ2B | AlphaScreen BAZ2B-H3K14Ac peptide displacement | Potency, µM (titrated, usually from 114 µM), usual class: inhibitors | 360,000 tested, 4.4% active | AID 504333; further: nearly all actives have a fitted effect of over 60% in size
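AlphaScreen luminescence quantifies BAZ2B engagement of H3K14Ac peptide; the protein and biotinylated peptide are both at 50 nM final, buffer PBS pH 7.4 with 0.01% Tween-20, all steps at room temperature.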
Large screens that a line does not name were inactive. Unless noted, the call rests on the fitted dose curve; in most records, active means well fitted curve in the direction sought with a large enough effect; inconclusive means small, poorly fitted or top-dose-only effect, or another doubt; inactive means no such curve, though single readings can be large; an effect the other way counts as inactive or inconclusive.

CCCn1c(NC(=O)c2ccc(C)cc2)nc2ccccc21	PLK1 PBD block 27µM
COc1cc(CN2CCN(c3cccc(C)c3C)CC2)cc(OC)c1O	JMJD2A Tudor inh 1µM, BAZ2B inh 50µM (no result: PI5P4Ka inh)
CC1CCN(S(=O)(=O)c2ccc3c(c2)CCN3C(=O)Nc2ccc(Br)cc2)CC1	none (no result: PI5P4Ka inh, PLK1 PBD block)
CCOC(=O)c1sc(=S)n(-c2ccccc2)c1N	HP1b binding inh inconclusive
O=C1C(Cl)=C(N2CCCCC2)C(=O)C(Cl)=C1c1cnc(N2CCCCC2)s1	HP1b binding inh inconclusive, PLK1 PBD block 7.5µM, JMJD2A Tudor inh 8.9µM, BAZ2B inh 45µM (no result: PI5P4Ka inh)
Clc1ccccc1OCc1nnc(-c2ccccc2Br)o1	none
CC(=O)N1c2c(cc(Br)cc2S(=O)(=O)N2CCN(c3ccccc3)CC2)CC1C (configuration not stated)	JMJD2A Tudor inh inconclusive (no result: PI5P4Ka inh, PLK1 PBD block)
COc1ccc(NC(=O)c2c(OC)cccc2OC)c(OC)c1	HP1b binding inh inconclusive, JMJD2A Tudor inh 56.2µM, BAZ2B inh 50.1µM (no result: PI5P4Ka inh)
CCc1c(C)c2cc(Cl)c(O)c(CN(C)C)c2oc1=O	GCN5L2 inh 28.2µM, JMJD2A Tudor inh inconclusive (no result: PI5P4Ka inh)
CC(NC(=O)c1ccc(Br)o1)C1CC2CCC1C2 (configuration not stated)	none
N#C/C(=C/c1ccc(N2CCCCCC2)o1)c1cccc(F)c1	HP1b binding inh inconclusive, JMJD2A Tudor inh 40µM, BAZ2B inh inconclusive (no result: PI5P4Ka inh)
O=C(CN1CCN(Cc2ccccc2)CC1)N/N=C/C=C/c1ccco1	none
COC(=O)C1=C(C)NC(=O)/C1=C\c1cc(C)n(-c2ccccc2F)c1C	BAZ2B inh 44.7µM
O=C(Oc1ccc(C(=S)N2CCOCC2)cc1Cl)c1ccccc1F	PLK1 PBD block inconclusive
Cc1ccc(NC(=O)CSc2nnc(-c3cc4occc4n3C)n2-c2ccccc2C)cc1F	none (no result: PI5P4Ka inh, PLK1 PBD block)
CC(Oc1ccc(F)cc1)C(=O)N1CCC(c2nc3ccccc3s2)CC1 (configuration not stated)	none (no result: PI5P4Ka inh, PLK1 PBD block)
COc1ccc(C2Nc3ccccc3C(=O)N2Cc2ccccc2)cc1OCc1ccc(NC(C)=O)cc1 (configuration not stated)	none (no result: PI5P4Ka inh, HP1b binding inh, GCN5L2 inh, PLK1 PBD block, BAZ2B inh)
Cc1cc(NC(=O)c2ccc(C(C)(C)C)cc2)no1	PLK1 PBD block inconclusive (no result: GCN5L2 inh, BAZ2B inh)
Cc1cc(NC(=O)c2ccc([N+](=O)[O-])cc2)no1	PLK1 PBD block 21.2µM, JMJD2A Tudor inh inconclusive
Cc1ccc(C)c(NC(=S)N2CCN(c3cccc(C(F)(F)F)c3)CC2)c1	none
Cc1ccc2c(c1)C(c1ccccc1)N(C(=O)CC(C)C)CC(=O)N2 (configuration not stated)	none
CCOC(=O)C1(C)/C(=N/Nc2ccc(S(N)(=O)=O)cc2)C(=O)C(=O)N1c1ccccc1 (configuration not stated)	none
CN(C)S(=O)(=O)c1cccc(NC(=O)CNCc2ccccn2)c1	JMJD2A Tudor inh 28.2µM, BAZ2B inh 20µM
c1ccc(C2Nc3cccc4cccc(c34)N2)cc1	PI5P4Ka inh inconclusive, HP1b binding inh inconclusive, PLK1 PBD block 27µM, JMJD2A Tudor inh inconclusive, BAZ2B inh inconclusive
COc1ccc(/C(O)=C/C(=O)C(=O)Nc2c(C)n(C)n(-c3ccccc3)c2=O)cc1	JMJD2A Tudor inh 22.4µM, BAZ2B inh inconclusive (no result: PI5P4Ka inh)
C#CCOCCOCCOCCNc1nc(N2CCN(C(=O)[C@H](Cc3ccc(O)cc3)n3cc([C@@H](N)CC(C)C)nn3)CC2)nc(N2CCN(C(=O)[C@H](Cc3cc4ccccc4[nH]3)n3cc([C@@H](N)CC(C)C)nn3)CC2)n1	PI5P4Ka inh inconclusive, JMJD2A Tudor inh 10µM, BAZ2B inh 25.1µM
Cc1cc(C(=O)N2CCCC(N3CCN(c4ccc(F)cc4)CC3)C2)c(C)o1 (configuration not stated)	PLK1 PBD block 27µM, JMJD2A Tudor inh inconclusive, BAZ2B inh inconclusive
O=C1CSC(=S)N1/N=C/c1ccc2c(c1)OCCO2	PI5P4Ka inh -57, PLK1 PBD block inconclusive, JMJD2A Tudor inh inconclusive, BAZ2B inh inconclusive
CC(=O)c1cccc(NC(=O)COC(=O)c2ccccc2C)c1	none
O=C(OCCSCCOC(=O)C1CC=CCC1)C1CC=CCC1 (configuration not stated)	none (no result: GCN5L2 inh, BAZ2B inh)
CSCCC(NC(=O)c1ccco1)C(=O)NCC(c1ccccc1)N(C)C (configuration not stated)	none
COc1cccc(CN(C)C(=O)c2ccc(NC(=O)CC3SC(N4CCCC4)=NC3=O)cc2)c1OC (configuration not stated)	none
O=[N+]([O-])c1ccc(S(=O)(=O)N2CCN(C3CCN(Cc4ccccc4)CC3)CC2)cc1	HP1b binding inh 50µM, JMJD2A Tudor inh 1.8µM, BAZ2B inh 28µM
O=C(NC1CCCCC1)Oc1cccc2ccccc12	HP1b binding inh inconclusive, PLK1 PBD block 24µM, JMJD2A Tudor inh inconclusive
C1=CC2(C=C1)OC21CCC2(C=CC3(C2)OC3C2CCCCC2)CC1 (configuration not stated)	none (no result: HP1b binding inh, GCN5L2 inh, JMJD2A Tudor inh, BAZ2B inh)
CC(C)(C)OC(=O)N1CCC(c2nnc(SCc3ccccc3)o2)CC1	none (no result: PI5P4Ka inh, PLK1 PBD block)
O=[N+]([O-])c1ccc(/C=[N+](\[O-])[C@@H]2CCCC[C@@H]2/[N+]([O-])=C/c2ccc([N+](=O)[O-])o2)o1	BAZ2B inh 2.51µM
O=C(Cn1c(-c2cccs2)cc2ccccc21)N1CCN(c2ccc(F)cc2)CC1	none (no result: PI5P4Ka inh, PLK1 PBD block)
COCCCNC(=S)N/N=C/c1ccc2ccccc2c1	BAZ2B inh inconclusive
CC1(C)N=C(Nc2nc3ccccc3o2)NC2=C1C(=O)CCC2	none (no result: PI5P4Ka inh, HP1b binding inh, GCN5L2 inh, PLK1 PBD block, BAZ2B inh)
O=C(O)c1ccc2cccc(O)c2n1	BAZ2B inh inconclusive
Nc1ccc(N2CCN(c3ccc(Cl)c(Cl)c3)CC2)cc1	HP1b binding inh 18µM, JMJD2A Tudor inh 45µM, BAZ2B inh 14µM
Cc1ccc(C)n1-c1c(C(=O)NCCCN2CCN(c3ccc(F)cc3)CC2)sc2ncccc12	JMJD2A Tudor inh 50µM, BAZ2B inh inconclusive (no result: PI5P4Ka inh, PLK1 PBD block)
COCc1cccc(C2=CC(=O)C[C@H](c3ccc(F)cc3)C2)c1	PLK1 PBD block 29.9µM
CCOC(=O)c1ccccc1NC(=O)Nc1cc2c(cc1N1CCCC1)n(C)c(=O)n2C	JMJD2A Tudor inh inconclusive, BAZ2B inh 50µM (no result: PI5P4Ka inh, PLK1 PBD block)
O=C(CN1CCN(c2ccc(O)cc2)CC1)Nc1ccc(S(=O)(=O)N2CCCC2)cc1	HP1b binding inh inconclusive, JMJD2A Tudor inh 50µM (no result: BAZ2B inh)
COc1ccc(-n2c(C)cc(/C=C/c3nc(O)c([N+](=O)[O-])c(=O)[nH]3)c2C)cc1	PI5P4Ka inh -52, HP1b binding inh inconclusive, BAZ2B inh 50µM
O=C(NCCCOc1cccc(CN2CCCCC2)c1)c1ccc(Cl)c(Cl)c1	HP1b binding inh inconclusive, JMJD2A Tudor inh 3.55µM, BAZ2B inh inconclusive
CN1CC=C2C(C#N)=C(N)C(C#N)(C#N)[C@H](c3ccoc3)[C@H]2C1	GCN5L2 inh inconclusive, PLK1 PBD block 15µM
COc1ccc(C2Nc3cccc4cccc(c34)N2)cc1	HP1b binding inh inconclusive, PLK1 PBD block 30µM, JMJD2A Tudor inh inconclusive, BAZ2B inh 40µM
NC(=O)Cn1cnc2c(nnn2-c2ccc(F)cc2)c1=O	PLK1 PBD block 27µM, JMJD2A Tudor inh inconclusive
O=C(COC(=O)C1CC2CCCC(C1)C2=O)c1cccc(Br)c1 (configuration not stated)	none
CC(C)[C@H](NC(=O)OC(C)(C)C)c1cc(C(=O)N(C)CCN(C)C)c(N)s1	none (no result: HP1b binding inh, GCN5L2 inh, JMJD2A Tudor inh, BAZ2B inh)
CSc1ccc(CCNC(=O)c2ccc(-c3nc(COc4ccccc4)c(C)o3)cc2)cc1	none (no result: PI5P4Ka inh, PLK1 PBD block)
